# Data from PubChem BioAssay.
# Records with an inconclusive call do not appear. Active and inactive are the calls of the source. Unless noted, no rule for the calls is given here.
# Legend:
# [1] = modulation of C. elegans fzo-1 (AID 1259413);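 also: fzo-1 mutant C. elegans worms in liquid wells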; conditions: C. elegans fzo-1 modulator screen, mean read-out; stronger effect = higher value
# [2] = differential killing of epithelial or mesenchymal cells, primary screen, imaging, PC-3E GFP, TEM4-18 mCherry, co-culture (AID 1345086;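 active = compounds killing one labelled cell type while sparing the other, by normalised counts and ratio limits, not self-fluorescent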;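 as to all read-outs here: cells exposed to compound for 72 h before imaging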;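 as to red/green cell ratio (normalised): normalised mesenchymal count divided by normalised epithelial count so high means epithelial killing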); conditions: imaging cell counts, at 1 µM; for red/green cell ratio (normalised): actives lie on both sides, counts scaled to control wells, 1 = unselective
# [3] = system: Aerobactin synthetase IucA (Klebsiella pneumoniae); experiment: IucA aerobactin synthetase inhibitors, biochemical, Tocris library, absorbance (AID 1345561); conditions: purified IucA enzyme assay, absorbance (OD) read-out; stronger effect = lower value;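 tested at 8 µM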;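 also: 100% = enzyme without compound and 0% = no enzyme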
# [4] = growth inhibition of DIPG glioma cells, dose response, cell-based, JHH-DIPG-1, MIPE4.0, CellTiter-Glo, qHTS (AID 1347062; cut-off not given, nearly all actives have AC50 up to about 27 µM;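 as to AC50: cells exposed to compound for two days before readout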); conditions: JHH-DIPG-1 viability, CellTiter-Glo ATP luminescence
# [5] = growth inhibition of DIPG glioma cells, dose response, cell-based, SU-DIPG-IV, MIPE4.0, CellTiter-Glo, qHTS (AID 1347063; cut-off not given, nearly all actives have AC50 up to about 30 µM;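 also: compound exposure lasted 48 hours before the viability readout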); conditions: SU-DIPG-IV viability, CellTiter-Glo ATP luminescence
# [6] = growth inhibition of DIPG glioma cells, dose response, cell-based, SU-DIPG-XVII, MIPE5.0, CellTiter-Glo, qHTS (AID 1347060; cut-off not given, nearly all actives have AC50 up to about 26 µM;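 as to AC50: cells exposed to compound for 48 hours before viability readout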); conditions: SU-DIPG-XVII viability, CellTiter-Glo ATP luminescence
# [7] = growth inhibition of DIPG glioma cells, dose response, cell-based, SU-DIPG-XIII, MIPE4.0, CellTiter-Glo, qHTS (AID 1347061; cut-off not given, nearly all actives have AC50 up to about 37 µM;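 also: cells exposed to compound for 48 hours before readout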); conditions: SU-DIPG-XIII viability, CellTiter-Glo ATP luminescence
# [8] = growth inhibition of DIPG glioma cells, dose response, cell-based, SU-DIPG-XIII, MIPE5.0, CellTiter-Glo, qHTS (AID 1347064; cut-off not given, nearly all actives have AC50 up to about 23 µM;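 as to AC50: cells exposed to compound for 48 hours before the viability read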); conditions: SU-DIPG-XIII viability, CellTiter-Glo ATP luminescence
# [9] = measured here: epithelial PC-3E GFP cell survival
# [10] = measured here: mesenchymal TEM4-18 mCherry cell survival
smiles,measurement,setting,value
COC(=O)C1=C(C)NC(C)=C(C(=O)OC(C)C)C1c1cccc2nonc12 (stereo unspecified),mean signal,[1],273 (inactive)
same,red/green cell ratio (normalised),[2],1.19 (inactive)
same,normalised cell number,[2]; [9],0.87
same,normalised cell number,[2]; [10],1.04
same,remaining activity,[3],109% (inactive)
same,outcome,[4],inactive
same,outcome,[5],inactive
CC(N)C12CC3CC(CC(C3)C1)C2 (stereo unspecified),mean signal,[1],212 (inactive)
same,red/green cell ratio (normalised),[2],0.95 (inactive)
same,normalised cell number,[2]; [9],1.11
same,normalised cell number,[2]; [10],1.06
same,outcome,[6],inactive
same,outcome,[7],inactive
same,outcome,[4],inactive
same,outcome,[5],inactive
same,outcome,[8],inactive
CCN(CC)CCOc1ccc(/C(=C(\Cl)c2ccccc2)c2ccccc2)cc1,mean signal,[1],199 (inactive)
same,red/green cell ratio (normalised),[2],1.05 (inactive)
same,normalised cell number,[2]; [9],1.43
same,normalised cell number,[2]; [10],1.5
same,AC50,[6],8.33 µM (active)
same,AC50,[8],11.8 µM (active)
O=C(O)CCNC(=O)c1ccc(N=Nc2ccc(O)c(C(=O)O)c2)cc1,mean signal,[1],240 (inactive)
same,red/green cell ratio (normalised),[2],1.02 (inactive)
same,normalised cell number,[2]; [9],1.19
same,normalised cell number,[2]; [10],1.21
same,outcome,[6],inactive
same,outcome,[7],inactive
same,outcome,[4],inactive
same,outcome,[8],inactive
CC(C)NCC(O)COc1ccc(COCCOC(C)C)cc1 (stereo unspecified),mean signal,[1],229 (inactive)
same,red/green cell ratio (normalised),[2],0.9 (inactive)
same,normalised cell number,[2]; [9],1.05
same,normalised cell number,[2]; [10],0.94
same,remaining activity,[3],120% (inactive)
same,outcome,[7],inactive
same,outcome,[4],inactive
same,outcome,[5],inactive
COc1ccc(C2CNC(=O)C2)cc1OC1CCCC1 (stereo unspecified),mean signal,[1],251 (inactive)
same,red/green cell ratio (normalised),[2],0.93 (inactive)
same,normalised cell number,[2]; [9],1.05
same,normalised cell number,[2]; [10],0.97
same,remaining activity,[3],98.4% (inactive)
same,outcome,[6],inactive
same,outcome,[4],inactive
same,outcome,[5],inactive
same,outcome,[8],inactive
NS(=O)(=O)c1cc(C(=O)O)c(NCc2ccco2)cc1Cl,mean signal,[1],263 (inactive)
same,red/green cell ratio (normalised),[2],1.08 (inactive)
same,normalised cell number,[2]; [9],1.05
same,normalised cell number,[2]; [10],1.14
same,outcome,[7],inactive
CC(C)[C@H](N)C(=O)OCCOCn1cnc2c(=O)[nH]c(N)nc21,mean signal,[1],266 (inactive)
same,red/green cell ratio (normalised),[2],0.91 (inactive)
same,normalised cell number,[2]; [9],1.13
same,normalised cell number,[2]; [10],1.03
same,outcome,[6],inactive
same,outcome,[7],inactive
same,outcome,[4],inactive
same,outcome,[5],inactive
same,outcome,[8],inactive
CC(C)(C#N)c1cc(Cn2cncn2)cc(C(C)(C)C#N)c1,mean signal,[1],266 (inactive)
same,red/green cell ratio (normalised),[2],1.37 (inactive)
same,normalised cell number,[2]; [9],0.74
same,normalised cell number,[2]; [10],1.02
same,outcome,[6],inactive
same,outcome,[7],inactive
same,outcome,[4],inactive
CCCOc1ccc(C(=O)OCCN(CC)CC)cc1N,mean signal,[1],287 (active)
same,red/green cell ratio (normalised),[2],1.08 (inactive)
same,normalised cell number,[2]; [9],1.2
same,normalised cell number,[2]; [10],1.3
same,outcome,[6],inactive
same,outcome,[4],inactive
same,outcome,[5],inactive
same,outcome,[8],inactive
Nc1[nH]c(=O)ncc1F,mean signal,[1],243 (inactive)
same,red/green cell ratio (normalised),[2],1.01 (inactive)
same,normalised cell number,[2]; [9],0.89
same,normalised cell number,[2]; [10],0.9
same,outcome,[6],inactive
same,outcome,[8],inactive
CCc1c2c(nc3ccc(OC(=O)N4CCC(N5CCCCC5)CC4)cc13)-c1cc3c(c(=O)n1C2)COC(=O)[C@]3(O)CC,mean signal,[1],270 (inactive)
same,red/green cell ratio (normalised),[2],1.07 (inactive)
same,normalised cell number,[2]; [9],0.32
same,normalised cell number,[2]; [10],0.34
same,remaining activity,[3],108% (inactive)
same,AC50,[6],0.263 µM (active)
same,AC50,[5],4.69 µM (active)
N#Cc1ccc(C(c2ccc(C#N)cc2)n2cncn2)cc1,mean signal,[1],236 (inactive)
same,red/green cell ratio (normalised),[2],1.05 (inactive)
same,normalised cell number,[2]; [9],1.21
same,normalised cell number,[2]; [10],1.28
same,outcome,[6],inactive
same,outcome,[4],inactive
same,outcome,[8],inactive
CN1CCC(=C2c3ccccc3C=Cc3ccccc32)CC1,mean signal,[1],251 (inactive)
same,red/green cell ratio (normalised),[2],1.06 (inactive)
same,normalised cell number,[2]; [9],0.91
same,normalised cell number,[2]; [10],0.97
same,remaining activity,[3],104% (inactive)
same,outcome,[6],inactive
same,AC50,[7],23.5 µM (active)
same,outcome,[8],inactive
CCCc1nc(C)c2c(=O)[nH]c(-c3cc(S(=O)(=O)N4CCN(CC)CC4)ccc3OCC)nn12,mean signal,[1],298 (inactive)
same,red/green cell ratio (normalised),[2],0.94 (inactive)
same,normalised cell number,[2]; [9],1.1
same,normalised cell number,[2]; [10],1.03
same,outcome,[6],inactive
same,AC50,[7],13.2 µM (active)
same,AC50,[4],18.7 µM (active)
same,AC50,[5],4.18 µM (active)
same,outcome,[8],inactive
COc1ccccc1N1CCN(CC(O)COc2cccc3ccccc23)CC1 (stereo unspecified),mean signal,[1],202 (inactive)
same,red/green cell ratio (normalised),[2],0.7 (inactive)
same,normalised cell number,[2]; [9],1.13
same,normalised cell number,[2]; [10],0.8
same,remaining activity,[3],100% (inactive)
same,outcome,[7],inactive
same,outcome,[4],inactive
COC1=C(OC)C(=O)C(CCCCCCCCCCO)=C(C)C1=O,mean signal,[1],254 (inactive)
same,red/green cell ratio (normalised),[2],0.83 (inactive)
same,normalised cell number,[2]; [9],1.18
same,normalised cell number,[2]; [10],0.98
same,outcome,[6],inactive
COc1cc(OC)c(C(=O)CCCN2CCCC2)c(OC)c1,mean signal,[1],255 (inactive)
same,red/green cell ratio (normalised),[2],0.81 (inactive)
same,normalised cell number,[2]; [9],1.24
same,normalised cell number,[2]; [10],1
same,outcome,[6],inactive
same,outcome,[7],inactive
same,outcome,[4],inactive
same,outcome,[5],inactive
same,outcome,[8],inactive
O=c1[nH]cnc2c1ncn2[C@H]1CC[C@@H](CO)O1,mean signal,[1],237 (inactive)
same,outcome,[7],inactive
